Experimental data as given in PubChem BioAssay (NCI).
This is part of a sample that, as a whole, favours compounds with a hit. Of some 79,000 tested, about 15% had one in any assay. Cut-off read from the data, not from the text of the source: active = growth inhibition above about 70%; inactive = the rest.

How the values were obtained:
[1] = NCI Yeast Anticancer Drug Screen. Data for the rad50 strain (AID 155);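 note: 0% = growth of vehicle-only cultures of the same strain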; conditions: S. cerevisiae rad50 strain growth inhibition; at 50.0 µM; stronger effect = higher value
Procedure, shortened: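 A DNA repair-deficient yeast mutant serves as the test organism; compound-induced growth inhibition is calculated against vehicle-treated cells.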

[2] = NCI Yeast Anticancer Drug Screen. Data for the mec2-1 strain (AID 157); conditions: S. cerevisiae mec2-1 strain, at 50.0 µM, stronger effect = higher value
Procedure, shortened: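 Growth inhibition is read against vehicle-treated controls after compound exposure of the mec2-1 yeast strain, which is defective in DNA damage repair or cell cycle control.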

[3] = NCI Yeast Anticancer Drug Screen. Data for the sgs1 mgt1 strain (AID 161);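 note: 0% = growth of cultures given vehicle only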; conditions: S. cerevisiae sgs1 mgt1 strain, at 50.0 µM, stronger effect = higher value
Procedure, shortened: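 Growth of a repair-deficient yeast mutant was monitored after compound treatment and expressed as inhibition relative to vehicle-treated cultures.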

[4] = NCI Yeast Anticancer Drug Screen. Data for the cln2 rad14 strain (AID 165);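 note: 0% = growth equal to vehicle treated cultures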; conditions: S. cerevisiae cln2 rad14 strain, at 50.0 µM, stronger effect = higher value
Procedure, shortened: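 Growth inhibition, relative to vehicle-treated controls, is the read-out. The test organism is a yeast strain with defined genetic alterations, cln2 rad14.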

[5] = NCI Yeast Anticancer Drug Screen. Data for the bub3 strain (AID 167); conditions: S. cerevisiae bub3 mutant strain, at 50.0 µM, stronger effect = higher value
Procedure, shortened: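 Inhibition values come from growth of compound-treated mutant yeast normalised to vehicle-treated controls.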

[6] = NCI Yeast Anticancer Drug Screen. Data for the mlh1 rad18 strain (AID 175); conditions: S. cerevisiae mlh1 rad18 strain growth inhibition; at 50.0 µM; stronger effect = higher value
Procedure, shortened: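 Cells of a genetically altered yeast strain, deficient in DNA damage repair, were treated with compound. Their growth was then compared with that of vehicle-treated cultures to give inhibition.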

Measured: growth inhibition

O=C(OCC(OC(=O)c1ccccc1)C(OC(=O)c1ccccc1)C(COC(=O)c1ccccc1)OC(=O)c1ccccc1)c1ccccc1 (stereo unspecified)
inactive: [1] 67% | [2] 26.1% | [3] 56.9% | [4] 0.2% | [5] 16.4% | [6] 52.4%

CN(C)C(=O)Sc1ccc(N(C)C)cc1
inactive: [1] -5.15% | [2] -17.9% | [3] -11.3% | [4] -25.2% | [5] 15.1% | [6] -23.2%

CCOC(=O)COc1cc2c(cc1Cc1ccc3c(c1)OCO3)OCO2
inactive: [1] 0.6% | [2] 1.95% | [3] -0.7% | [4] 5.65% | [5] 16.2% | [6] 0.95%

CC(C)N1CC2CC(CN(C(=O)c3ccc(Cl)cc3)C2)C1
inactive: [1] -30.4% | [2] -8.45% | [3] -8.25% | [4] 2.95% | [5] -16.4% | [6] -5.9%

[Mn].[NH-]C(CSSCC(N)C(=O)O)C(=O)O (stereo unspecified)
inactive: [1] -2.45% | [2] -0.4% | [3] -1% | [4] 5.5% | [5] 22.6% | [6] 9%

O=C(NCCCl)Oc1cccn(C(=O)NCCCl)c1=O
inactive: [1] 7.15% | [2] 9.7% | [3] -2.55% | [4] 9.1% | [5] 0.65% | [6] -0.8%

C=C1CCCC2OC(OC)CCC12 (stereo unspecified)
inactive: [1] -23.4% | [2] -10.8% | [3] -6.5% | [4] 0.75% | [5] -21.9% | [6] -10.6%

CC(=O)Nc1cc2c(cc1C=O)OCO2
inactive: [1] 19.6% | [2] 9.7% | [3] -0.6% | [4] -32.3% | [5] -2.5% | [6] 11.3%

COC(=O)CCc1onc(Br)c1CCl
inactive: [1] 17.8% | [2] 9.05% | [3] -7.55% | [4] 0.35% | [5] 9.95% | [6] 9.5%

CCCNCCCCC(C)Nc1cc(OC)cc2cccnc12 (stereo unspecified)
inactive: [1] 7.1% | [2] -14.8% | [3] -15.6% | [4] -21.1% | [5] 8.2% | [6] 23.9%

Cc1c[n+]([O-])cc(C)c1N=Nc1ccc(N(C)C)cc1
inactive: [1] 2.55% | [2] -7.7% | [3] -7.95% | [4] 11.1% | [5] 11.9% | [6] 18.2%

O=C(Nc1nc2ccccc2[nH]1)C(F)(F)F
inactive: [1] -6.8% | [2] -13.4% | [3] -3.85% | [4] 5.55% | [5] -2.55% | [6] 20%

Oc1[nH]c2ccccc2c1N=Nc1nc(-c2ccc(Br)cc2)cs1
inactive: [1] -24.9% | [2] -24.8% | [3] -17.4% | [4] -10.2% | [5] 12% | [6] 5.5%

c1ccc(N=C2SC(=NNc3ccccc3)SC2=Nc2ccccc2)cc1
inactive: [1] -21.8% | [2] 6.25% | [3] -21.9% | [4] -29.5% | [5] -8.25% | [6] -4.1%

O=[N+]([O-])C(=C(N1CCOCC1)N1CCOCC1)/C(Cl)=C(\Cl)Br
inactive: [1] -19.2% | [2] -1.1% | [3] -0.6% | [4] -14.1% | [5] 4.5% | [6] 2.55%

O=C(O)CCSc1ccccc1[N+](=O)[O-]
inactive: [1] 31.6% | [2] -8.6% | [3] 23.4% | [4] -10.3% | [5] -0.9% | [6] 19.9%

CC(=O)c1cccc(NC(=O)N(C)C2CCCCC2)c1
inactive: [1] 5.65% | [2] 13.7% | [3] -3.65% | [4] -15.6% | [5] -7.45% | [6] -22.1%

CCCC/C=C(\C)C(C)(C#N)C(=O)OCC (stereo unspecified)
inactive: [1] -35.4% | [2] -0.4% | [3] -4.5% | [4] -14% | [5] -17.9% | [6] -3.15%

NC(=O)N/N=C/c1ccc(Cl)cc1Cl
inactive: [1] -3.7% | [2] -5.55% | [3] -8.25% | [4] -1.65% | [5] 4.8% | [6] -13.6%

N=C(N)SCCC(=O)O
inactive: [1] -29.4% | [2] -21.1% | [3] -39.7% | [4] -69.6% | [5] 17.4% | [6] -56.6%

CSc1ccc(NC(=O)COc2ccccc2)cc1
inactive: [1] 9.75% | [2] 19.1% | [3] 6.05% | [4] -3.7% | [5] 39.3% | [6] 21.7%
